# Results reported in PubChem BioAssay (Tox21).
# Results filed as inconclusive are left out. A call without a number means that no potency is given here. Active and inactive are the calls of the source. Unless noted, calls come from the whole dose curve; as a rule, active = well fitted curve in the direction sought with a large enough effect in the repeat runs; inconclusive = weak or mixed curves; inactive = no such curve, though single readings can be large; an effect the other way counts as inactive or inconclusive.
# Assays:
# [1] = A CellTox Green Cytotoxicity Assay to monitor cytotoxicity in HEK293 cells - 32 hour (AID 1224881); note: nearly all actives have a fitted effect of over 40% in size; note: potency is the fitted concentration of half-maximal effect
# Summary of the method: (§1)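 Real-time, in one plate: 600 HEK293 cells/well with dead-cell DNA dye, pinned compound after 5 h, 37 C incubation over 40 h; viable cells give no appreciable fluorescence.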
# [2] = A CellTox Green Cytotoxicity Assay to monitor cytotoxicity in HepG2 cells - 0 hour (AID 1224882); note: nearly all actives have a fitted effect of over 35% in size
# Summary of the method: (§2)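 Cytotoxicity was tracked as dead-cell DNA fluorescence in HepG2 cells treated with test compounds at 37 C; each time-point value comes from one kinetic series spanning 0, 8, 16, 24, 32 and 40 h.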
# [3] = qHTS RealTime-Glo MT Cell Viability Assay in HEK293 cells - 8 hour (AID 1224887); note: nearly all actives have a fitted effect of over 50% in size; note: potency is the fitted concentration of half-maximal effect
# Summary of the method: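 Kinetic, non-lysing viability readout. Seed HEK293 (600/well) with reagent, incubate 5 h at 37 C/5% CO2, pin 23 nL compound in DMSO, incubate at 37 C, read luminescence at 0, 8, 16, 24, 32, 40 h.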
# [4] = A CellTox Green Cytotoxicity Assay to monitor cytotoxicity in HEK293 cells - 16 hour (AID 1224888); note: nearly all actives have a fitted effect of over 35% in size; note: potency is the fitted concentration of half-maximal effect
# Summary of the method: as §1
# [5] = A CellTox Green Cytotoxicity Assay to monitor cytotoxicity in HepG2 cells - 8 hour (AID 1224890); note: nearly all actives have a fitted effect of over 45% in size; note: potency is the fitted concentration of half-maximal effect
# Summary of the method: as §2
# [6] = qHTS assay to identify small molecule antagonists of the estrogen receptor alpha (ER-alpha) signaling pathway using the BG1 cell line in the presence of 0.1 nM 17-beta-estradiol - cell viability counter screen (AID 1259241); note: nearly all actives have a fitted effect of over 40% in size; note: potency is the fitted concentration of half-maximal effect
# Summary of the method: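 The cell line endogenously expresses full-length ER-alpha and carries four EREs driving luciferase. Cells are cultured 5 days hormone-free, treated 22 hr with compounds and 0.1 nM estradiol, then viability is read by fluorescence.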
# [7] = biological target: Estrogen receptor (Homo sapiens) (UniProt P03372); assay: qHTS assay to identify small molecule antagonists of the estrogen receptor alpha (ER-alpha) signaling pathway using the BG1 cell line in the presence of 0.1 nM 17-beta-estradiol (AID 1259244); note: nearly all actives have a fitted effect of over 50% in size; note: potency is the fitted concentration of half-maximal effect
# Chain of Estrogen receptor (Homo sapiens) (P03372 whole entry, looked up): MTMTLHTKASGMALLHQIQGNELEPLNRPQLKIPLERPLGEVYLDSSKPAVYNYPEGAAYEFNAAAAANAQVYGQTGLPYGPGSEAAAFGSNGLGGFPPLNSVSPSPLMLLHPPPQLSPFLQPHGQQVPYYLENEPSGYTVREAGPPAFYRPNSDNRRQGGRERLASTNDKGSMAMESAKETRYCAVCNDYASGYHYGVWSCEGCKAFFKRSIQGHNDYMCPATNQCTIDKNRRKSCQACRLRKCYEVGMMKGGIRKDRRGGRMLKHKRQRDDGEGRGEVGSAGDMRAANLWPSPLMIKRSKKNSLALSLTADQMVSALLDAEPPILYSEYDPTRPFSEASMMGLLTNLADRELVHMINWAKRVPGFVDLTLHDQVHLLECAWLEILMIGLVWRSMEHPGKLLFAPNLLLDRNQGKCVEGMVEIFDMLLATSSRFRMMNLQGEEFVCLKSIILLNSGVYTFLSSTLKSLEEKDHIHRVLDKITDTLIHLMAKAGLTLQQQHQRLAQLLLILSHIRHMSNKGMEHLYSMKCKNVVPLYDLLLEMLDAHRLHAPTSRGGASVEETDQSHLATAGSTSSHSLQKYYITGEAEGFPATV
# Summary of the method: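 Luciferase signal from VM7Luc4E2 ERE-reporter cells, co-dosed with test compound and 0.1 nM final 17beta-estradiol for 22 h, read with ONE-Glo.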
# [8] = qHTS assay to identify small molecule HDAC inhibitors (AID 1259364); note: potency is the fitted concentration of half-maximal effect;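 note: wild-type HCT-116 cells with endogenous class I/II HDAC activity; nearly all actives have a fitted effect of over 45% in size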
# Summary of the method: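 HCT-116 wt cells, 1,500/well, overnight attach. Compounds (DMSO) 2 h, 37 °C. HDAC-Glo I/II, 30 min RT. Luminescence.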
# [9] = qHTS assay to identify small molecule HDAC inhibitors - cell viability counter screen (AID 1259365); note: nearly all actives have a fitted effect of over 50% in size; note: potency is the fitted concentration of half-maximal effect
# Summary of the method: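 Viability readout: CellTiter-Glo luminescence. Wild-type HCT-116 cells, 2hr compound treatment following overnight attachment at 37 C.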
# [10] = qHTS assay to identify small molecule agonists of the sonic hedgehog signaling (Shh) pathway - cell viability counter screen (AID 1259366); note: nearly all actives have a fitted effect of over 50% in size; note: potency is the fitted concentration of half-maximal effect
# Summary of the method: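 Viability measured fluorometrically (CellTiter-Fluor, 1hr, 37C) in 3T3 Gli1-Luc reporter cells after 23hr compound exposure within a 24hr incubation at 37C/5% CO2.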
# [11] = qHTS assay to identify small molecule antagonists of the sonic hedgehog signaling (Shh) pathway - cell viability counter screen (AID 1259367); note: nearly all actives have a fitted effect of over 55% in size; note: potency is the fitted concentration of half-maximal effect
# Summary of the method: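 Viability was read by CellTiter-Fluor fluorescence in the same wells, reagent added 23 hr into compound treatment and incubated 1 hr at 37C. The 3T3 Gli1-Luc reporter cells (2,000/well) received conditioned medium after compound and ran 24 hr.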
# [12] = qHTS assay to identify small molecule agonists of the sonic hedgehog signaling (Shh) pathway (AID 1259368; calls by dose curve; note: nearly all actives have a fitted effect of over 15% in size; note: potency is the fitted concentration of half-maximal effect)
# Summary of the method: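 Following a 24 hr incubation with DMSO-dissolved compounds at 37 C, 5% CO2, Gli1-Luc NIH/3T3-derived cells received luciferase reagent for 30 min at room temperature prior to luminescence measurement.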
# [13] = A CellTox Green Cytotoxicity Assay to monitor cytotoxicity in HEK293 cells - 8 hour (AID 1224884); note: nearly all actives have a fitted effect of over 35% in size; note: potency is the fitted concentration of half-maximal effect
# Summary of the method: as §1
# [14] = qHTS RealTime-Glo MT Cell Viability Assay in HepG2 cells - 16 hour (AID 1224885); note: nearly all actives have a fitted effect of over 50% in size
# Summary of the method: (§3)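 Cells + NanoLuc/prosubstrate dispensed (600 cells/well) → 5 h at 37 C/5% CO2 → compounds in DMSO transferred → 40 h incubation at 37 C, luminescence read at 0, 8, 16, 24, 32, 40 h.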
# [15] = qHTS RealTime-Glo MT Cell Viability Assay in HEK293 cells - 24 hour (AID 1224886); note: nearly all actives have a fitted effect of over 50% in size; note: potency is the fitted concentration of half-maximal effect
# Summary of the method: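 Tox21 10K qHTS, HEK293, 600 cells/well, RealTime-Glo reagent co-dispensed with cells; 5 h preincubation, compound by pintool, 37 C, luminescence at 0–40 h.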
# [16] = qHTS RealTime-Glo MT Cell Viability Assay in HepG2 cells - 0 hour (AID 1224889); note: nearly all actives have a fitted effect of over 50% in size
# Summary of the method: as §3
# [17] = qHTS assay to identify small molecule antagonists of the androgen receptor (AR) signaling pathway using the MDA cell line in the presence of 0.5 nM R1881 - cell viability counter screen (AID 1259242); note: nearly all actives have a fitted effect of over 45% in size; note: potency is the fitted concentration of half-maximal effect
# Summary of the method: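 Cells seeded at 3,000/well and allowed 5 hr at 37C, 0% CO2 before compound transfer and R1881 (0.5 nM final) addition; 16 hr later, live-cell protease fluorescence indicated cytotoxicity.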
# [18] = qHTS assay to identify small molecule phospholipidosis (PLD) inducers (AID 1259344; active = well fitted curve in the direction sought with a large enough effect; an effect the other way counts as inactive or inconclusive)
# Summary of the method: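 Phospholipid accumulation was scored by imaging: fixed, Hoechst-counterstained HepG2 cells stained with LipidTOX Red after 24 h compound exposure at 37 C. Read-outs were pit count and pit intensity per well or per cell, with amiodarone and DMSO controls.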
# [19] = A CellTox Green Cytotoxicity Assay to monitor cytotoxicity in HepG2 cells - 32 hour (AID 1224883); note: nearly all actives have a fitted effect of over 50% in size; note: potency is the fitted concentration of half-maximal effect
# Summary of the method: as §2
# [20] = biological target: Androgen receptor (Homo sapiens) (UniProt P10275); assay: qHTS assay to identify small molecule antagonists of the androgen receptor (AR) signaling pathway using the MDA cell line in the presence of 0.5 nM R1881 (AID 1259243); note: nearly all actives have a fitted effect of over 50% in size
# Chain of Androgen receptor (Homo sapiens) (P10275 whole entry, looked up): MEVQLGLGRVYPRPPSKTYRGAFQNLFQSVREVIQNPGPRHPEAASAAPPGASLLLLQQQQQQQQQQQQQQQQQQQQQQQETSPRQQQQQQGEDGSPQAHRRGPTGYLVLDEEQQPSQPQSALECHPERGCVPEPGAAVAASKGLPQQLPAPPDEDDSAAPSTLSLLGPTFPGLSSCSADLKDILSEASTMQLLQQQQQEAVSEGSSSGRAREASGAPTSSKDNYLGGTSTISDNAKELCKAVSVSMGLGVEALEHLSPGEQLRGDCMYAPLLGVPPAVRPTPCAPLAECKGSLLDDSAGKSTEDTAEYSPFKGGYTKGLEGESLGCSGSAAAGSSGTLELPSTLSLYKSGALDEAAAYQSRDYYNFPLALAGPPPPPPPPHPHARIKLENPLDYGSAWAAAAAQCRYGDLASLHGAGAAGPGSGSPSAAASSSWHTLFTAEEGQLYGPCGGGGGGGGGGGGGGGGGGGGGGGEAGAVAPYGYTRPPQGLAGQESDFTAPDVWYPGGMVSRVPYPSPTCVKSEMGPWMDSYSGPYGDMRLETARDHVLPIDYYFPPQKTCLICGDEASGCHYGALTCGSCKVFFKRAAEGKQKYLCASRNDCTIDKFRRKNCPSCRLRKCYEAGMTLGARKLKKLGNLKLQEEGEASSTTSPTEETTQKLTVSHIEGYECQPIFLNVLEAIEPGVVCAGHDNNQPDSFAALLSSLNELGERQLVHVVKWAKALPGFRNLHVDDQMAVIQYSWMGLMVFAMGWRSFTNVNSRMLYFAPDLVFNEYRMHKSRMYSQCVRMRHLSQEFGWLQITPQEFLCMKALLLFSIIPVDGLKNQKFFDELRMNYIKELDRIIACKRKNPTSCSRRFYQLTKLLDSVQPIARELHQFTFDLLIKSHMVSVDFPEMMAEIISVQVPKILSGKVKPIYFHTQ
# Summary of the method: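 Luminescence from an AR/GR-responsive MMTV-luciferase construct in MDA-kb2 breast carcinoma cells, read 30 min after ONE-Glo, following 16 hr co-treatment with compounds and 0.5 nM R1881.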
SMILES,Potency [1],Potency [2],Potency [3],Potency [4],Potency [5],Potency [6],Potency [7],Potency [8],Potency [9],Potency [10],Potency [11],Potency [12],Potency [13],Potency [14],Potency [15],Potency [16],Potency [17],outcome [18],Potency [19],Potency [20]
O.O.O.O=C([O-])[C@H]([O-])[C@@H]([O-])C(=O)[O-].O=C([O-])[C@H]([O-])[C@@H]([O-])C(=O)[O-].[K+].[K+].[Sb+3].[Sb+3],inactive,inactive,inactive,inactive,inactive,48.8 µM (active),inactive,inactive,inactive,inactive,inactive,inactive,,,,,,,,
c1ccc2nc(N3CCNCC3)ccc2c1,inactive,inactive,,inactive,inactive,inactive,inactive,inactive,inactive,,inactive,inactive,inactive,inactive,inactive,inactive,inactive,inactive,,
N#Cc1c[nH]cc1-c1cccc2c1OC(F)(F)O2,inactive,inactive,,inactive,inactive,inactive,24.3 µM (active),inactive,inactive,inactive,inactive,inactive,inactive,inactive,,inactive,inactive,,,
FC(F)C(F)(F)OCC(Cn1cncn1)c1ccc(Cl)cc1Cl (configuration not stated),,inactive,,inactive,,,,inactive,inactive,48.3 µM (active),,inactive,inactive,,21.7 µM (active),,inactive,,48.7 µM (active),
CN(C)c1ccc(N)cc1,,inactive,24 µM (active),inactive,inactive,47.4 µM (active),29.9 µM (active),23.7 µM (active),,53.2 µM (active),,,inactive,,42.6 µM (active),inactive,,,inactive,
CC(=O)[O][Sn]([c]1ccccc1)([c]1ccccc1)[c]1ccccc1,0.219 µM (active),inactive,0.123 µM (active),0.347 µM (active),13.8 µM (active),0.545 µM (active),inactive,inactive,54.5 µM (active),0.0545 µM (active),0.109 µM (active),inactive,0.347 µM (active),,0.0436 µM (active),,0.306 µM (active),,,
Nc1ccc(N=Nc2ccccc2)cc1,inactive,inactive,,inactive,inactive,,inactive,8.63 µM (active),inactive,15.4 µM (active),3.44 µM (active),4.86 µM (active),inactive,,,inactive,,inactive,,
COC(=O)C(C)N(C(=O)c1ccco1)c1c(C)cccc1C (configuration not stated),inactive,inactive,inactive,inactive,inactive,,inactive,inactive,inactive,inactive,inactive,inactive,inactive,inactive,inactive,inactive,inactive,,,
C=CCOC(=O)c1ccccc1N,,inactive,,inactive,inactive,inactive,inactive,inactive,inactive,inactive,inactive,inactive,inactive,inactive,inactive,inactive,inactive,,inactive,
Cc1c([N+](=O)[O-])cc2c(c1[N+](=O)[O-])C(C)(C)CC2(C)C,,inactive,inactive,,inactive,inactive,,inactive,inactive,inactive,inactive,inactive,,inactive,inactive,inactive,inactive,,inactive,
O=[N+]([O-])C(Br)Br,,inactive,,,inactive,,,inactive,inactive,inactive,inactive,inactive,inactive,inactive,55 µM (active),inactive,inactive,,,inactive
Oc1cc(Cl)c(Cl)c(Cl)c1Cl,inactive,inactive,,,inactive,inactive,29.9 µM (active),inactive,inactive,inactive,,inactive,inactive,inactive,47.8 µM (active),,,,,
CCc1cccc(C)c1N(C(=O)CCl)[C@@H](C)COC,,inactive,,,,inactive,,inactive,inactive,inactive,inactive,,,,inactive,,inactive,,43.6 µM (active),
COc1ccc2c3c1O[C@H]1[C@H](O)CC[C@H]4[C@@H](C2)N(C)CC[C@@]341,,inactive,,inactive,inactive,inactive,,inactive,inactive,inactive,inactive,inactive,inactive,inactive,inactive,inactive,inactive,inactive,inactive,
CC1=C2C[C@H]3[C@@H](CC=C4C[C@@H](O)CC[C@@]43C)[C@@H]2CC[C@]12O[C@@H]1C[C@H](C)CN[C@H]1[C@H]2C,,inactive,,inactive,inactive,inactive,inactive,inactive,inactive,inactive,inactive,inactive,inactive,inactive,16.9 µM (active),,,,26.8 µM (active),inactive
O=[N+]([O-])c1ccc(Cl)c(Cl)c1Cl,,inactive,inactive,,inactive,inactive,inactive,inactive,inactive,inactive,inactive,inactive,inactive,inactive,inactive,inactive,inactive,,inactive,
O=S1(=O)OCC2C(CO1)C1(Cl)C(Cl)=C(Cl)C2(Cl)C1(Cl)Cl (configuration not stated),,inactive,,inactive,inactive,inactive,54.5 µM (active),inactive,inactive,,inactive,inactive,inactive,,19.5 µM (active),inactive,,,,
